Many of the other results were omitted from the sample, so hits are more common in it than they were.
KDM5B inh: KDM5B demethylase inhibition. Q9UGL1. KDM5B demethylase, FDH-coupled NADH fluorescence (FDH is formaldehyde dehydrogenase). Potency, µM (series often up to 57.7 µM), hits mostly inhibitors. 220,000 tested, 2.6% active. AID 1347165; active = well fitted inhibition curve with a large enough effect; also: 0% is about no effect; nearly all actives have a fitted effect of over 70% in size
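KDM5BΔAP (200 nM final) in 50 mM HEPES pH 7.5, 0.01% Tween-20 was preincubated 10 min at RT with compound over a concentration range. Substrate mix (H3K4me3 12.5 µM, α-KG 25 µM, Fe²⁺, ascorbate, NAD⁺, FDH) was added, and NADH fluorescence change over 30 min gave dose-response curves.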
The depositor's hits bear a star. Potency is read from the fitted curve at half-maximal effect.

CC1(COc2ccc3[nH]ccc3c2)COc2ccc(C(=O)NC3CC3)cc2N1 (stereo not given) was read as KDM5B inh 32µM*.
CCN(CC)CCCNC(=O)C1CCN(c2ncnc3nc[nH]c23)CC1 was read as KDM5B inh inactive.
Cc1cnc(C2CCOCC2)n1C1CCCN(C(=O)COc2ccc(F)cc2)C1 (stereo not given) was read as KDM5B inh inactive.
O=C(CCc1c[nH]c2ccccc12)N1CCCCCC1 was read as KDM5B inh inactive.
For CCc1ccc(Nc2nc(-c3ccccc3F)no2)cc1 the results were KDM5B inh inactive.
For Cc1ccc(CNc2oc(-c3cccc4ccccc34)nc2C#N)cc1 the results were KDM5B inh inactive.
Screening CCN(CC)CCNC(=O)c1ccc(CSc2nc3ccncc3n2Cc2cccc(F)c2)cc1 returned KDM5B inh inactive.
Screening Fc1ccc2nc(CO[C@H]3CN(Cc4ccc5ccccc5n4)C[C@H]3F)[nH]c2c1 returned KDM5B inh 35µM*.
Screening CC(Oc1ccccc1)C(=O)NCc1cccnc1N(C)C (stereo not given) returned KDM5B inh inactive.
`CCCOc1ccc(C(F)(F)F)cc1N` gave KDM5B inh inactive.
Screening Cc1cccc(CCNC(=O)c2noc(-c3ccc4c(c3)OCO4)n2)c1 returned KDM5B inh 32µM*.
For COc1ccc(-c2ccnc3nc(C4CCC4)nn23)c(F)c1 the results were KDM5B inh 28µM*.
`Cc1oc(-c2ccccc2)nc1CC(=O)N1CCNC(=O)C1` gave KDM5B inh inactive.
`COc1ccc(CN2Cc3cc(NC(=O)c4ccc(F)cc4F)ccc3OC(C)C2=O)c(OC)c1` (stereo not given) gave KDM5B inh inactive.
`COc1cc2c(cc1OC)C(C[C@H]1CN(C(=O)c3cccn3C)CC[C@H]1CC(=O)O)=NCC2` gave KDM5B inh 32µM*.
Screening COCC1(CNC(=O)c2nc3ccccc3[nH]2)C[C@@H](O)[C@@H](O)C1 (stereo not given in full) returned KDM5B inh 35µM*.
Screening CC(C)NC(=O)C1CCN(C(=O)c2cc(-c3ccccc3)nc3ccccc23)CC1 returned KDM5B inh inactive.
CC1CCN(CCNC(=O)c2cc3cn(C(C)C)cc3s2)CC1 was read as KDM5B inh 14µM*.
Screening COC(=O)CNC(=O)c1cc(-c2ccc(Cl)cc2Cl)c2cccn2n1 returned KDM5B inh inactive.
CCn1ncc(N2CCC(NC(=O)CCC(C)C)CC2)cc1=O was read as KDM5B inh inactive.
For O=C(CCC1CCCC1)NCC12CC3CC(CC(C3)C1)C2 the results were KDM5B inh inactive.
COc1ccc(NC(=O)c2cnc3c(c2)N(C(=O)Cc2cccc(C(F)(F)F)c2)CCC3)cc1OC was read as KDM5B inh inactive.
For O=C(Nc1ccccc1Cl)N1CCCC2(C1)Nc1cccnc1NC2=NC1CCCC1 (stereo not given) the results were KDM5B inh 28µM*.
Screening Cc1noc(C)c1CC(=O)N1CCCn2cc(-c3ccccc3)nc21 returned KDM5B inh inactive.
For Cc1cn2nc(C(=O)Nc3ccc(N(C)C)cc3)cc2c(N2CCSCC2)n1 the results were KDM5B inh inactive.
Cc1c(-c2ccccc2)oc2c(C(=O)OCC(=O)NCC3CCCCC3)cccc2c1=O was read as KDM5B inh inactive.
COC1CCN(c2cc(-c3ccccc3)nc3c(C)noc23)CC1 was read as KDM5B inh inactive.
`COc1ccccc1CC(=O)N1CCCc2ncc(C(=O)NCCc3ccccc3)cc21` gave KDM5B inh inactive.
`O=C(Nc1cccc(CN2CCOCC2)c1)/C(=C/c1ccccc1)c1ccccc1` gave KDM5B inh inactive.
`CCOc1ccc(CN(C)C(=O)Cn2nc(C(=O)O)c3ccccc3c2=O)cc1` gave KDM5B inh inactive.
Screening COCCCNC(=O)C(NC(=O)c1ccccc1C)C1CCN(C(=O)c2ccc(F)cc2)CC1 (stereo not given) returned KDM5B inh inactive.
`Cc1ccsc1CNC(=O)c1cnccn1` gave KDM5B inh inactive.
For COc1ccc(S(=O)(=O)N2C[C@@H]3C[C@H](C2)c2c(-c4ccc(OC(F)(F)F)cc4)ccc(=O)n2C3)cc1 the results were KDM5B inh inactive.
Screening COc1ccc(S(=O)(=O)Nc2ccc(Nc3nc(C)cc(N(C)C)n3)cc2)cc1C returned KDM5B inh inactive.
`N#Cc1cccc(-c2cn3c(n2)N(C(=O)c2cccnc2)CCC3)c1` gave KDM5B inh 35µM*.
Screening Cc1cc(NC(=O)COc2cccc(Cl)c2)n(C)n1 returned KDM5B inh inactive.
`OC1CN(Cc2ccccc2)CCN(Cc2ccc3[nH]ccc3c2)C1` (stereo not given) gave KDM5B inh inactive.
For Cc1noc(C)c1C(=O)N1Cc2ccccc2OC2(CCN([S+](C)(=O)[O-])CC2)C1 the results were KDM5B inh inactive.
Cc1nc(SCc2cn3cccc(C)c3n2)c2ccccc2n1 was read as KDM5B inh inactive.
Screening CC(C)CCC1=NC2(CCN(C(=O)CCN3CCCCC3=O)CC2)C(=O)N1 returned KDM5B inh inactive.
O=C(C1CCCC1)N1CCN(c2nc3ccccc3o2)CC1 was read as KDM5B inh inactive.
`CN1Cc2c(cc(N3CCOCC3)nc2-c2cccc(C(F)(F)F)c2)C1=O` gave KDM5B inh inactive.
Screening COc1ccc(NC(=O)CSc2nc(C)cc3c2C(=O)OC3)cc1 returned KDM5B inh inactive.
For O=C(NCC1CN(C(=O)c2cccc(O)c2)CC12CN(c1ccccc1)C2)Nc1ccccc1 (stereo not given) the results were KDM5B inh inactive.
COc1cccc(C(=O)N2CCCC(c3[nH]ccc3C(N)=O)C2)c1OC (stereo not given) was read as KDM5B inh inactive.
Screening C[C@]1(CO)[C@H]2Cc3sc(NC(=O)c4ccc(F)cc4)nc3[C@@H](CC(=O)NC3CC3)[C@]2(C)CC[C@H]1O returned KDM5B inh inactive.
Screening O=C(NCC1CCCO1)c1ccc(COc2ccccc2)cc1 (stereo not given) returned KDM5B inh inactive.
Screening O=C1COc2ccc(-c3ccc(F)cc3)nc2CN1 returned KDM5B inh inactive.
For NC(=O)CNC(=O)[C@@]1(O)C[C@@H](O)[C@H](O)[C@@H](NC(=O)c2ccc(F)c(Cl)c2)C1 the results were KDM5B inh inactive.
For O=c1ncn(CC2CC2)c2ccc(-c3ccc(F)cc3)nc12 the results were KDM5B inh 35µM*.
Screening Cc1ccc(-c2cccc(C=O)c2)c(C)c1 returned KDM5B inh inactive.
CCOCC(=O)N1CCC(Nc2cccn3ncnc23)CC1 was read as KDM5B inh 16µM*.
CN(Cc1ccccc1)C(=O)[C@@H]1Cc2nc[nH]c2CN1C was read as KDM5B inh inactive.
For CC(=O)c1ccc(NC(=O)Cn2ccn3nc4c(c3c2=O)CCCC4)cc1 the results were KDM5B inh inactive.
Cc1cccc(-n2nc(C)c(CCC(=O)N3CCSCC3)c2Oc2ccc(F)cc2F)c1 was read as KDM5B inh inactive.
C/C(Cl)=C\Cc1c(C)nc2c(C)cccc2c1Cl was read as KDM5B inh inactive.
Screening COc1ccc(OC2CN(Cc3ccc(NC(C)=O)cc3)C2)cc1 returned KDM5B inh inactive.
O/N=C1\CCOc2ccccc21 was read as KDM5B inh inactive.
`CN(C(=O)CCc1ccc2c(c1)OCO2)C1CCCN(C2Cc3ccccc3C2)C1` (stereo not given) gave KDM5B inh inactive.
Screening O=C(Nc1ccccc1)N1CCCN(CCc2ccncc2)CC1 returned KDM5B inh inactive.
